A selection: hits, their analogues and other compounds. The true share with any hit is near 9.3%.
FLuc counter: counter-screen for miR-21 project: firefly luciferase inhibitors or activators. P08659. hit rate 6.9% among 360,000. Potency, µM (series often up to 57.5 µM), without a hit: at the top dose activity change, negative = inhibition, actives largely listed as inhibitors. purified FLuc, Km substrates, luminescence inhibition;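 also: plate controls were vehicle for no effect and reference inhibitor for full effect; nearly all actives have a fitted effect of over 55% in size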
Target sequence (P08659 whole entry, looked up): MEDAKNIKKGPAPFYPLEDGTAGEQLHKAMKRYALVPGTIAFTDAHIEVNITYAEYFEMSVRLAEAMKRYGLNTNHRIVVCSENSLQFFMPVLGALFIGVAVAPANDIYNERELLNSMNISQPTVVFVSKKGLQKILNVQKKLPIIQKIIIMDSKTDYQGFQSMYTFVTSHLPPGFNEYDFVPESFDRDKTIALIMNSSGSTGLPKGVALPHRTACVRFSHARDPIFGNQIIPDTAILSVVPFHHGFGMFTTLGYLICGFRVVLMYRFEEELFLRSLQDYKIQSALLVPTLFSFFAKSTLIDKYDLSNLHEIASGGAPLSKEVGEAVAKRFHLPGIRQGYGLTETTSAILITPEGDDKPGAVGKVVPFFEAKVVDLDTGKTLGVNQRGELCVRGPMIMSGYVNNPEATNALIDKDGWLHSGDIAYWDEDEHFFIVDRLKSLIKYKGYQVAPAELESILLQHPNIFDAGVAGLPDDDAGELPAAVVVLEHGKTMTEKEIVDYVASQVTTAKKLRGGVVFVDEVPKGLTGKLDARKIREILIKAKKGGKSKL
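Purified P. pyralis luciferase, 10 nM final, with Km-level 10 uM D-luciferin and 10 uM ATP in 50 mM Tris acetate pH 7.5, 10 mM Mg acetate, 0.01% Tween-20, 0.05% BSA; 6-point qHTS titration about 60 µM downward; luminescence read.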
SMN2 splice enh: enhancers of SMN2 splice variant expression; HEK293 SMN2-luciferase splicing reporter, luminescence, 30-36 h; hit rate 2.8% among 210,000; Potency, µM (doses to about 46.1 µM), inactives show at the highest dose activity change, positive = activation, usual class: activators; AID 1458; also: % of control where 0% means no effect; nearly all actives have a fitted effect of over 55% in size
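HEK293 cells carry an SMN2 […]–luciferase reporter in which exon 7 inclusion puts luciferase in frame. Cells were plated 10-12 h before compound addition, then incubated 30-36 h at 37C. ONE-Glo luminescence was read; sodium butyrate at 4.5 mM final served as control.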
ELG1 DNA repair: ELG1-dependent DNA repair inhibition | hit rate 2.3% among 330,000 | Potency, µM (doses to about 46.1 µM), inactives show at the top dose activity change, negative = inhibition, actives largely listed as inhibitors | HEK293T ELG1-luciferase reporter, luminescence, 16 h; DNA damage induced by 5-fluorouridine; also: % is scaled to controls: 0 for no effect and ±100 for the full control effect; nearly all actives have a fitted effect of over 55% in size
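Step one: seed 2,000 cells per well. Step two: pin-transfer compound or DMSO alongside 5-fluorouridine. Step three: incubate 16 hr, 37 °C, 5% CO2. Step four: add ONE-Glo, wait 30 min, read luminescence.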
NPC1 promoter act: activators of NPC1 promoter | hit rate 2.4% among 320,000 | Potency, µM (top dose mostly 9.22 µM), for inactives: at the highest dose activation, actives largely listed as activators | AID 485313 | Huh7 NPC1 promoter luciferase reporter, 24 h; also: % of control where 0% means no effect; nearly all actives have a fitted effect of over 60% in size
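Quantitative HTS used a cell-based reporter: Huh7 cells stably bearing the NPC1 promoter upstream of luciferase were treated with compounds for 24 h, and promoter activation was read as luminescence.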
Rab9 promoter act: activates the Rab9 promoter. Potency, µM (highest dose often 9.22 µM), inactives show at the top dose activation, negative = inhibition, hits mostly activators. hit rate 2.8% among 320,000. Huh7 Rab9 promoter-luciferase reporter, luminescence, 24 h. AID 485297; also: % of control where 0% means no effect; nearly all actives have a fitted effect of over 60% in size
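Huh7 cells stably carrying a Rab9 promoter-luciferase reporter, 1500 cells per well in OP-MEM I with 10% FBS, treated with compound 24 hours at 37C. Luciferase activity read by luminescence after 10 minutes with Amplite reagent.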
ELG1 genotox: induces genotoxicity in HEK293T cells with luciferase-tagged ELG1. HEK293T ELG1-luciferase reporter, luminescence, 16 h. Potency, µM (series often up to 46 µM), for inactives: at the top dose activity change, positive = activation, hits mostly activators. hit rate 1.3% among 330,000; also: % of control where 0% means no effect; nearly all actives have a fitted effect of over 60% in size
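After overnight (16 hr) compound treatment at 37 °C, ELG1-luciferase HEK293T cells were lysed with ONE-Glo; luminescence quantified 30 min later at room temperature.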
* hit, by the source's call; ? = inconclusive; . = no result shown; [ ] = dose if it differs, or a comment. Calls follow the shape of the dose curve; as a rule, active = well fitted curve in the direction sought with a large enough effect; inconclusive = small, poorly fitted or top-dose-only effect, or another doubt; inactive = no such curve, though single readings can be large; an effect the other way counts as inactive or inconclusive. Potency is read from the fitted curve at half-maximal effect.

SMILES | FLuc counter | SMN2 splice enh | ELG1 DNA repair | NPC1 promoter act | Rab9 promoter act | ELG1 genotox
CCOC(=O)c1c(C)[nH]c(C(=O)N/N=C/c2cccc(OC)c2)c1C | ? | 14% | ? | 22% | 21% | 0%
N#C/C(=C/c1ccc(Sc2nc3ccccc3[nH]2)o1)c1cccc(F)c1 | -2% | -54% | 18µM* | 3% | 8% | -1%
Cc1ccc(-c2csc(NC(=O)C3=NN(c4ccccc4)C(=O)CC3)n2)cc1 | 8.5µM* | -52% | 13µM* | -7% | -29% | -13%
c1ccc(CN2CCN(c3nc4ccccc4s3)CC2)cc1 | 2.7µM* | . | ? | 1.4µM* | 0.71µM* | 9.2µM*
CC(=O)N/C(N)=N/c1nc2cc(C)ccc2o1 | 5.4µM* | . | ? | 1.4µM* | 0.79µM* | 9.2µM*
COc1cc(C2C(C(=O)c3ccc(C)o3)=C(O)C(=O)N2Cc2ccccc2)ccc1O (configuration not stated) | 5% | . | 29% | -3% | -1% | -5%
O=c1cc(-c2ccco2)oc2ccc(Cl)cc12 | -6% | 18% | ? | 27% | 25% | ?
O=C1OC(c2cccs2)=N/C1=C/c1ccc(-c2cccc(C(=O)O)c2)o1 | 24µM* | 6% | ? | 3% | -3% | ?
COc1ccc(Br)cc1C(=O)Nc1ccc(N2CCN(S(C)(=O)=O)CC2)cc1 | 2% | 14% | -7% | -2% | -8% | 8%
CCCc1nc(SCC(=O)Nc2nccs2)c2ccccc2n1 | -1% | . | -11% | 0% | -2% | -10%
O=C(NCCc1ccccc1)C1CCN(c2nc3ccccc3o2)CC1 | 0% | -25% | ? | -1% | -4% | -9%
COC(=O)c1ccc(C(=O)NC(=S)Nc2nc3c(s2)CC(C)CC3)cc1 (configuration not stated) | -9% | 16µM* | ? | 20% | 3% | 12%
Cc1cc[n+](-c2[nH]c(=O)sc2/C=N/N=C(\[O-])c2ccccc2)cc1C | 1% | 8% | -7% | 2% | -1% | 1%
Brc1ccc(-c2cn3cccnc3n2)cc1 | 8.5µM* | 7.9µM* | ? | ? | 2.2µM* | 2.9µM*
CC1=Nc2ccccc2N=C(NC(=O)CSC(=S)N2CCCCC2)C1c1ccccc1 (configuration not stated) | -2% | . | 21µM* | 0% | -7% | -5%
CCOc1ccc(NC(=O)c2ccc(NC(=O)c3ccc(CN4CCOCC4)cc3)cc2)cc1 | -6% | . | 2% | -2% | -14% | ?
COc1ccc(-c2nc(SCC(=O)Nc3c(C)cc(C)cc3C)n[nH]2)cc1 | 15µM* | . | . | . | . | .
CCc1ccc(-c2cn3c(n2)SCC3)cc1 | 2.4µM* | . | ? | 1.6µM* | 1.4µM* | ?
Cc1cc(N2CCCCC2)n2ncc(-c3ccccc3)c2n1 | 0.27µM* | 4% | ? | 0.45µM* | 0.32µM* | ?
CCOC(=O)c1cc(-c2ccc(C)o2)n[nH]1 | ? | -12% | 10% | -4% | -1% | 4%
CCCCCOC(=O)CSc1nc2sc3c(c2c(=O)n1-c1ccccc1)CC(C)(CC)OC3 (configuration not stated) | -9% | -10% | . | . | . | .
COc1cccc(NC(=O)Cc2nc(-c3ccccc3)sc2-c2ccc(C)cc2)c1 | 15µM* | 2% | 30% | 3% | 8% | 1%
COc1ccccc1-c1ccc(=O)n(CC(=O)NCC2CCCO2)n1 (configuration not stated) | -1% | . | 1% | -1% | -12% | 1%
Nc1cccc2c1C(=O)N(C(=O)/C=C/c1cccc(Br)c1)C2=O | ? | . | 0% | -8% | -8% | 8%
N#Cc1ccc(CSc2nnc(-c3cccs3)n2-c2ccccc2)cc1 | -2% | 8% | 21µM* | 0% | 1% | -25%
COc1ccc(-c2nnc(-c3ccc(C)cc3)o2)cc1 | 1.9µM* | . | ? | 1.6µM* | ? | ?
Cc1ccc(OCC(=O)N(Cc2sccc2C)C2CCS(=O)(=O)C2)cc1 (configuration not stated) | -3% | 2% | . | . | . | .

Screening data as filed in PubChem.
